# Results from PubChem BioAssay (NCATS).
# Inconclusive results are not listed. Entries that show only a call come without a potency. Calls of active or inactive are those of the source. Unless noted, calls come from the whole dose curve.
# Key:
# [1] = target: Cytochrome P450 2D6 (Homo sapiens) (UniProt P10635); experiment: Cytochrome P450 family 2 subfamily D member 6 (CYP2D6) small molecule antagonists: luciferase biochemical (cell-free) qHTS assay (AID 1645840; active = well fitted curve in the direction sought with a large enough effect in the repeat runs; an effect the other way counts as inactive or inconclusive; note: nearly all actives have a fitted effect of over 55% in size; note: potency is the fitted concentration of half-maximal effect)
# Chain of Cytochrome P450 2D6 (Homo sapiens) (P10635 whole entry, looked up): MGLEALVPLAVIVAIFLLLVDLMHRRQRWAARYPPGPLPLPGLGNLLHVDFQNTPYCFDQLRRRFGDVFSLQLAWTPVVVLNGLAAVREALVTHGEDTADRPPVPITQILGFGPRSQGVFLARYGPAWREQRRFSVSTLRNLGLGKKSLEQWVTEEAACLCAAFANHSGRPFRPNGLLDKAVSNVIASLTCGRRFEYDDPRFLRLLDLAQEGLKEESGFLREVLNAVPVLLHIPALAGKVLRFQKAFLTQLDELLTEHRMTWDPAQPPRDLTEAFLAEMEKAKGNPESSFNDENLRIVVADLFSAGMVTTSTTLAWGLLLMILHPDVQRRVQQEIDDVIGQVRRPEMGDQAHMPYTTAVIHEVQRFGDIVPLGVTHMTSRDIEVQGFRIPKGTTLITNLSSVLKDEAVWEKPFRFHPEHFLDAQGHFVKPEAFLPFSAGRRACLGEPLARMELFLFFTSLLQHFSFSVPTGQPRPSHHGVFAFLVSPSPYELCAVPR
# Summary of the method: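 P450-Glo CYP2D6 system: proluciferin substrate converted by enzyme to luciferin, read by luminescence proportional to activity. Enzyme-substrate mix with compound 10 min at room temperature, then NADPH regeneration 1 h before detection reagent.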
# [2] = A High-Content qHTS Against Drug Library for the Identification of Small Molecules that Inhibit DYT1 Early Onset Primary Dystonia-Associated Cell Pathology (AID 1645839)
# Summary of the method: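 High-content imaging quantified EGFP-TorsinA mislocalization in HEK293-derived cells inducibly expressing DYT1 mutant torsinA, after 48 h exposure to compound given together with tetracycline induction. Cell count served as a toxicity channel alongside %pathology.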
# [3] = Cytotoxicity counterscreen for inhibitors of SARS-CoV-2 cell entry (AID 1645845); note: nearly all actives have a fitted effect of over 50% in size
# Summary of the method: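 ATP-content luminescence (ATPLite 1step, 15 min RT) read after 48 h compound exposure of Expi293F cells stably expressing human ACE2; normalized to cells-only wells and media-only wells.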
# [4] = Primary qHTS to identify inhibitors of SARS-CoV-2 cell entry (AID 1645846); settings: activity change, negative = inhibition: at 57.1 µM (top of the series) unless noted; note: nearly all actives have a fitted effect of over 45% in size
# Summary of the method: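 HEK293 cells stably expressing human ACE2, pre-treated 1 h with compound, then infected with MLV particles pseudotyped with Wuhan-Hu-1 spike (C-terminal 19-aa truncation). Luciferase luminescence after 48 h at 37 °C, normalised to spike PP and bald PP.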
# [5] = target: Cytochrome P450 2C9 (Homo sapiens) (UniProt P11712); experiment: Cytochrome P450 family 2 subfamily C member 9 (CYP2C9) small molecule antagonists: luciferase biochemical (cell-free) qHTS assay (AID 1645842; active = well fitted curve in the direction sought with a large enough effect in the repeat runs; an effect the other way counts as inactive or inconclusive; note: nearly all actives have a fitted effect of over 55% in size; note: potency is the fitted concentration of half-maximal effect)
# Chain of Cytochrome P450 2C9 (Homo sapiens) (P11712 whole entry, looked up): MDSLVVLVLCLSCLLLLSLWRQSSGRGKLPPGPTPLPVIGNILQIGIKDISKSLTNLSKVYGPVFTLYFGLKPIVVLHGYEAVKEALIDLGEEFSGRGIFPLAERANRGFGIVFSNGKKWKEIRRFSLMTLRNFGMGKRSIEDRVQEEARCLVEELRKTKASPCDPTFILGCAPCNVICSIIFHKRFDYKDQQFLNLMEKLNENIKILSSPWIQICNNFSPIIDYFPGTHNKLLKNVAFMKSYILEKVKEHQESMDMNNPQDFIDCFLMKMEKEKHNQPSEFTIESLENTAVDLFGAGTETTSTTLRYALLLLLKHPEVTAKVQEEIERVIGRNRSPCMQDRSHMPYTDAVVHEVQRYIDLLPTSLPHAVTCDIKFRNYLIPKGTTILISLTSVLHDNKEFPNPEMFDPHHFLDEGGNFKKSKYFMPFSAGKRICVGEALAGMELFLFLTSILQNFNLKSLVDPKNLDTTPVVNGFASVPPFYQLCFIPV
# Summary of the method: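 P450-Glo CYP2C9 system: proluciferin substrate with enzyme in mix containing 0.4% BSA, 10 min at room temperature, then NADPH regeneration solution added and incubated 1 h at 37C. Detection reagent stopped reaction; luminescence read after 20 min as RLU.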
# [6] = target: Cytochrome P450 3A4 (Homo sapiens) (UniProt P08684); experiment: Cytochrome P450 family 3 subfamily A member 4 (CYP3A4) small molecule antagonists: luciferase qHTS assay (AID 1645841; active = well fitted curve in the direction sought with a large enough effect in the repeat runs; an effect the other way counts as inactive or inconclusive; note: nearly all actives have a fitted effect of over 45% in size; note: potency is the fitted concentration of half-maximal effect)
# Chain of Cytochrome P450 3A4 (Homo sapiens) (P08684 whole entry, looked up): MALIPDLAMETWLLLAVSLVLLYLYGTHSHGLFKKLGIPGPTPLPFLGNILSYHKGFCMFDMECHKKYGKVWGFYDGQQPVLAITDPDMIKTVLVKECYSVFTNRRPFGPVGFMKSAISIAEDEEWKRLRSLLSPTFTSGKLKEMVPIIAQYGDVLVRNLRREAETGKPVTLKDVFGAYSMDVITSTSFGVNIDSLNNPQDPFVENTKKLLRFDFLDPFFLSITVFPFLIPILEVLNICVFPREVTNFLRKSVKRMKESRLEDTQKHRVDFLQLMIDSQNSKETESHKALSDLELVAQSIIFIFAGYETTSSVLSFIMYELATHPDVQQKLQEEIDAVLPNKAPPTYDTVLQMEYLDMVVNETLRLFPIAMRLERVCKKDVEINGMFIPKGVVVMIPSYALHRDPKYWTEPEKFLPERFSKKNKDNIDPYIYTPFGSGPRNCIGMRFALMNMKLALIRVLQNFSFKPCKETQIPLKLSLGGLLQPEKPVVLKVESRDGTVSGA
# Summary of the method: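 Luminescent CYP3A4 activity readout: compounds plus enzyme-substrate mix 10 min at room temperature, reaction started with NADPH regenerating system for 1 h, stopped with detection reagent, read after 20 min. Ketoconazole served as control.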
# [7] = target: N-terminal Xaa-Pro-Lys N-methyltransferase 1 (Homo sapiens) (UniProt Q9BV86); experiment: Confirmatory qHTS for Inhibitors of N-terminal methyltransferase 1 (NTMT1): MTaseGlo Assay (AID 1645874; active = well fitted curve in the direction sought with a large enough effect; an effect the other way counts as inactive or inconclusive; note: potency is the fitted concentration of half-maximal effect; nearly all actives have a fitted effect of over 65% in size)
# Chain of N-terminal Xaa-Pro-Lys N-methyltransferase 1 (Homo sapiens) (Q9BV86 whole entry, looked up): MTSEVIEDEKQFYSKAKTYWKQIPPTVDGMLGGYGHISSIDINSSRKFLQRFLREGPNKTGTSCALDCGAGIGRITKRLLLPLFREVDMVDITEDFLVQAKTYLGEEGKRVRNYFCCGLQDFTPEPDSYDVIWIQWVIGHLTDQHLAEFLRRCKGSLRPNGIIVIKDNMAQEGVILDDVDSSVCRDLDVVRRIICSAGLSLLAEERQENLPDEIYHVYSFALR
# Summary of the method: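 Room-temperature NTMT1 reaction, 30 min, with 100 uM SAM and 1 uM SPKRIA substrate; enzyme 125 nM. Read-out: MTase-Glo luminescence, normalized to no-enzyme and DMSO controls.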
structure (smiles),measurement,setting,value
CC(C)(C)OC(=O)c1ncn2c1[C@@H]1CCCN1C(=O)c1c(Br)cccc1-2,Potency,[1],inactive
COP(=O)(OC)C(O)C(Cl)(Cl)Cl (stereo unspecified),outcome,[2],inactive
same,Potency,[3],inactive
same,"activity change, negative = inhibition",[4],-13.6%
C1CN2CCC1CC2,outcome,[2],inactive
same,Potency,[5],inactive
CCC1(c2ccccc2)CCC(=O)NC1=O (stereo unspecified),Potency,[1],inactive
CCOC(=O)NC(O)C(Cl)(Cl)Cl (stereo unspecified),outcome,[2],inactive
same,Potency,[1],inactive
same,Potency,[5],inactive
CNC(=O)NC(O)C(Cl)(Cl)Cl (stereo unspecified),outcome,[2],inactive
same,Potency,[1],inactive
same,Potency,[5],inactive
CN(C)C(=O)Oc1cc(OC(=O)N(C)C)cc(C(O)CNC(C)(C)C)c1 (stereo unspecified),outcome,[2],inactive
same,Potency,[1],8.71 µM (active)
same,Potency,[5],inactive
same,Potency,[3],inactive
same,Potency,[4],inactive
CC(Cc1ccccc1)NCc1ccccc1Cl (stereo unspecified),outcome,[2],inactive
same,Potency,[1],0.155 µM (active)
same,Potency,[3],inactive
same,"activity change, negative = inhibition",[4],-7.69%
NC1(c2ccccc2)CCCCC1,outcome,[2],inactive
same,Potency,[1],28 µM (active)
same,Potency,[5],inactive
CC(Cc1ccccc1)NCCCCl (stereo unspecified),outcome,[2],inactive
same,Potency,[1],1.23 µM (active)
same,Potency,[5],inactive
same,Potency,[3],inactive
CCN(Cc1ccc(Cl)nc1)/C(=C/[N+](=O)[O-])NC,outcome,[2],inactive
same,Potency,[5],inactive
CC1=C2[C@H]3OC(=O)[C@@H](C)[C@@H]3CC[C@@]2(C)C=CC1=O,outcome,[2],inactive
same,Potency,[1],inactive
same,Potency,[5],inactive
same,Potency,[3],inactive
same,"activity change, negative = inhibition",[4],2.07%
CCOC(=O)NC(C)(C)Cc1ccc(Cl)cc1,outcome,[2],inactive
same,Potency,[1],inactive
same,Potency,[5],15.5 µM (active)
CCN(CC)Cc1nccn1-c1ccc([N+](=O)[O-])cc1C(=O)c1ccccc1Cl,outcome,[2],inactive
same,Potency,[1],1.95 µM (active)
same,Potency,[3],inactive
CC(C(O)c1ccccc1)N(C)C/C=C/c1ccccc1 (stereo unspecified),outcome,[2],inactive
same,Potency,[1],0.0389 µM (active)
same,Potency,[3],inactive
O=C(O)Cc1ccccc1,outcome,[2],inactive
same,Potency,[1],15.5 µM (active)
same,Potency,[3],inactive
same,Potency,[4],inactive
Cc1ccc(N=CN(C)C=Nc2ccc(C)cc2C)c(C)c1,outcome,[2],inactive
same,Potency,[5],inactive
same,Potency,[3],inactive
same,"activity change, negative = inhibition",[4],-12.8%
CCOC(C(=O)OCCN(C)C)(c1ccccc1)c1ccccc1,outcome,[2],inactive
same,Potency,[1],1.38 µM (active)
same,Potency,[5],3.09 µM (active)
CC(C)C(Br)C(=O)NC(N)=O (stereo unspecified),outcome,[2],inactive
same,Potency,[1],inactive
same,Potency,[5],inactive
same,Potency,[3],inactive
same,"activity change, negative = inhibition",[4],4.07%
CCCN(CCC)CCc1c[nH]c2ccccc12,outcome,[2],inactive
same,Potency,[1],0.394 µM (active)
same,Potency,[6],inactive
same,Potency,[5],inactive
C#C[C@]1(O)CC[C@H]2[C@@H]3CCC4=CC(=O)CCC4=C3C=C[C@@]21CC,outcome,[2],inactive
same,Potency,[1],0.977 µM (active)
same,Potency,[3],inactive
CNC(=O)Oc1cccc2ccccc12,outcome,[2],inactive
same,Potency,[1],inactive
same,Potency,[5],inactive
same,Potency,[3],inactive
same,Potency,[4],inactive
COc1ccc(CN2CCNCC2)c(OC)c1OC,outcome,[2],inactive
same,Potency,[3],inactive
same,Potency,[4],inactive
CNC(C)Cc1ccccc1OC (stereo unspecified),outcome,[2],inactive
same,Potency,[5],inactive
same,Potency,[3],inactive
same,Potency,[4],inactive
O=C(N[C@H]1N=C(c2ccccc2F)c2cccc3c2N(CC3)C1=O)c1cc2ccccc2[nH]1,outcome,[2],inactive
same,Potency,[1],inactive
same,Potency,[5],6.92 µM (active)
same,Potency,[3],inactive
same,"activity change, negative = inhibition",[4],-28.2%
CCC(OC(C)=O)C(CC(C)NC)(c1ccccc1)c1ccccc1 (stereo unspecified),Potency,[1],18 µM (active)
ClCCCN1CCN(c2cccc(Cl)c2)CC1,outcome,[2],inactive
same,Potency,[1],1.1 µM (active)
same,Potency,[6],inactive
CCO[C@H]1O[C@@H]2OC3(C)CC[C@H]4[C@H](C)CC[C@@H]([C@H]1C)[C@@]24OO3,Potency,[1],inactive
COP(=S)(OC)Oc1ccc(Sc2ccc(OP(=S)(OC)OC)cc2)cc1,outcome,[2],inactive
same,Potency,[1],inactive
same,Potency,[6],7.76 µM (active)
same,Potency,[5],15.5 µM (active)
Cc1cccc(Cc2cnc[nH]2)c1C,outcome,[2],inactive
same,Potency,[1],0.871 µM (active)
same,Potency,[3],inactive
same,"activity change, negative = inhibition",[4],-1.14%
CN1CCc2cc(Cl)c(O)cc2[C@H]2c3ccccc3CC[C@@H]21,outcome,[2],inactive
same,Potency,[1],0.001 µM (active)
same,Potency,[5],inactive
C=CCN1CC[C@]23CCCC[C@H]2[C@H]1Cc1ccc(O)cc13,outcome,[2],inactive
same,Potency,[3],inactive
same,"activity change, negative = inhibition",[4],-14.7%
CCN(CC)CCOC(=O)C(C)(c1ccccc1)c1ccccc1,outcome,[2],inactive
same,Potency,[1],1.38 µM (active)
same,Potency,[5],3.89 µM (active)
COP(=O)(OC)OC=C(Cl)Cl,outcome,[2],inactive
same,Potency,[1],inactive
same,Potency,[5],inactive
same,Potency,[3],inactive
same,"activity change, negative = inhibition",[4],-2.57%
C[C@]12CC[C@H]3[C@@H](CCC4=CC(=O)CC[C@@H]43)[C@@H]1CC[C@@H]2O,outcome,[2],inactive
same,Potency,[1],inactive
CCCC[N+]1(C)[C@@H]2CC(OC(=O)[C@H](CO)c3ccccc3)C[C@H]1[C@@H]1O[C@@H]12 (stereo partly specified),Potency,[1],2.75 µM (active)
same,Potency,[3],inactive
same,"activity change, negative = inhibition",[4],-15.6%
CC[C@]1(O)CC[C@H]2[C@@H]3CCC4=CCCC[C@@H]4[C@H]3CC[C@@]21C,Potency,[1],17.4 µM (active)
same,Potency,[3],inactive
same,Potency,[7],14.1 µM (active)
Clc1ccc(C(OCCN2CCCCC2)c2ccccc2)cc1 (stereo unspecified),Potency,[1],0.049 µM (active)
same,Potency,[5],inactive
CC1N=C(N)OC1c1ccccc1 (stereo unspecified),Potency,[5],inactive
COc1cc(C[C@@H](C)N)c(OC)cc1Br,Potency,[1],25.9 µM (active)
O=C(O)c1nn(Cc2ccc(Cl)cc2Cl)c2ccccc12,Potency,[1],inactive
same,Potency,[3],inactive
same,"activity change, negative = inhibition",[4],-33.8%
Cc1c(Cl)c(=O)oc2cc(OP(=O)(OCCCl)OCCCl)ccc12,Potency,[1],1.55 µM (active)
same,Potency,[5],1.23 µM (active)
same,Potency,[3],inactive
same,Potency,[4],inactive
